# In PubChem BioAssay AID1740 (National Center for Advancing Translational Sciences (NCATS), 2009):
# Records with an inconclusive call do not appear. A call without a number means that no potency is given here. Calls of active or inactive are those of the source. The call rests on the fitted dose curve; in most records, active means well fitted activation curve with a large enough effect; inconclusive means small, poorly fitted or top-dose-only effect; inactive means no such curve, though single readings can be large or run the other way.
# Assay: Confirmation Concentration-Response Assay for Enhancers of SMN2 Splice Variant Expression
# Settings: HEK293 SMN2-exon7-luciferase splicing reporter, luminescence, 30-36 h; series mostly up to 22.7 µM
# Source text: NIH Chemical Genomics Center [NCGC] NIH Molecular Libraries Probe Production centers Network [MLPCN] MLPCN Grant: R03 MH084179-01 Assay Submitter (PI): Elliot Androphy NCGC Assay Overview: Spinal muscular atrophy (SMA) is caused by insufficient levels of the survival motor neuron protein SMN. The SMN locus on chromosome 5q13 contains two inverted copies of SMN called SMN1 and SMN2 which are 99% identical at the amino acid level. SMN1 is a fully functional protein and SMN2 skips exon 7 90% of the time. Skipping of exon 7 produces non-functional protein product. 10% of the SMN2 protein includes exon 7 and is fully functional. In the SMA disease state, mutations in the SMN1 locus are the cause of the disease state. Because only 10% of SMN2 is of the fully functional form, it is not sufficient to overcome the deficiency produced by the loss of the SMN1 product. A therapy that either increase the amount of SMN2 product made or to increase the inclusion of exon 7 has been proposed for the treatment of SMA. We have designed an assay to identify small molecules that can increase the amount of functional SMN2 product by appending a luciferase reporter gene after the native SMN2 gene, such that inclusion of exon 7 in the expressed product places the luciferase sequence in frame, thus generating functional luciferase enzyme.
# NCGC Assay Protocol Summary: This screen utilizes a luciferase reporter gene assay, combining the promoter with the major portion of the native SMN2 cDNA (exons 1 -7, intron 8 , exon 8 fused to luciferase) stably expressed in HEK293 cells. Compounds that increase luciferase signal presumably enhance expression of the functional SMN2 splice variant. Passaging media contained DMEM w/ glutamax (+phenol red) 10% FCS, 1x pen/strep, 200 ug/ml hygro, 1x sodium pyruvate. Assay media contained DMEM w/ glutamax (-phenol red) 10% FCS, 1x pen strep, 1x pyruvate Sequence, Parameter, Value, Description (1) Cells, 5 uL, 2000 cells/well, 1536 TC treated White solid bottom plate (2) Time, 10-12 hours, 37C 5% CO2 (3) Compound, 23 nl, MLSMR Library (4) Control Compound, 23 nL, Sodium butyrate st 4.5mM (final) conc (5) Time, 30-36 hours, 37C 5% CO2 (6) Reagent, 3 ul, One Glo (TM) from Promega (7) Time, 5-15 minutes, Room temp (8) Detector, Viewlux: luminescent read, 60 second integration, high speed 2x binning Keywords: Spinal muscular atrophy, SMA, SMN2, high throughput screening, MLSMR, MLPCN, NIH Roadmap, qHTS and NCGC
row,SMILES,Potency
1,C[C@@H]1O[C@@H](O[C@H]2C[C@@H](O)[C@]3(CO)[C@H]4[C@H](O)C[C@]5(C)[C@@H](C6COC(=O)C6)CC[C@]5(O)[C@@H]4CC[C@]3(O)C2)[C@H](O)[C@H](O)[C@H]1O (some centres undefined),inactive
2,O=C(C1CCN(c2nc3ccc(Br)cc3s2)CC1)N1CCC2(CC1)OCCO2,inactive
3,CCc1ccc2nc(N3CCC(C(=O)N4CCC5(CC4)OCCO5)CC3)sc2c1,inactive
4,COc1ccc(CNC(=O)c2ccc(C(C)C)cc2)cc1,5.01 µM (active)
